# KCNQ2 enhance – KCNQ2 (rat) channel potentiation. O88943. CHO-K1 KCNQ2, FluxOR thallium flux fluorescence; stronger effect = higher value. B-score at 10 µM. 310,000 tested, 0.54% active. AID 2239;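 active means fluorescence ratio B-score at least 3 SD of library B-scores, with initial fluorescence B-score within 3 of them, cut at about 5.3 in these data; same plate scores as AID 2156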;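 further: B-score of peak minus minimum over baseline fluorescence ratio after K+ and Tl+ stimulus; positive B-score means potentiation of KCNQ2 with more thallium influx and brighter signal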
# Target sequence (O88943 whole entry, looked up): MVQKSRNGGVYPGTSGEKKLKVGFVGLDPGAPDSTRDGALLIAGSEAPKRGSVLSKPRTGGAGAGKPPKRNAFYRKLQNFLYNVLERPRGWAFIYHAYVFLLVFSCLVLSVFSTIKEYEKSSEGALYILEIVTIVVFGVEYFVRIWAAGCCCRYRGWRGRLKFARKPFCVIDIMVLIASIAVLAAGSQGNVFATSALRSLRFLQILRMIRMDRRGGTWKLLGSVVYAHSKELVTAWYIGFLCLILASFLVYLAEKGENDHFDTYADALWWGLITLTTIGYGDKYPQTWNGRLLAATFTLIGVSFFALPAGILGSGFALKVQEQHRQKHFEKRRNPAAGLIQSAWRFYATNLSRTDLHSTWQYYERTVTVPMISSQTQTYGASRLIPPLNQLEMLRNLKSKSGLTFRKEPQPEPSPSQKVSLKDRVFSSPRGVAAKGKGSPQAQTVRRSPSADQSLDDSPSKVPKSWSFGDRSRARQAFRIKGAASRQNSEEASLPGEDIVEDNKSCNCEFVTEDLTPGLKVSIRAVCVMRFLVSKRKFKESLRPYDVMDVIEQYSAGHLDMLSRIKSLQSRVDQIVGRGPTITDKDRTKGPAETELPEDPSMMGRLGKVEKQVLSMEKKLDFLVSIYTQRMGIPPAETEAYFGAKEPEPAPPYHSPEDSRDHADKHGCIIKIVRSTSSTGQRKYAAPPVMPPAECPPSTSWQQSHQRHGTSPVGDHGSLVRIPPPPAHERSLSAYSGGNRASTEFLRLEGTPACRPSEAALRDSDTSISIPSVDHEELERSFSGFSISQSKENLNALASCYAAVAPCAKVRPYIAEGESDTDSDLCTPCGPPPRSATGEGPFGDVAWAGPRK
# KCNQ2 inh – inhibitors of rat KCNQ2 potassium channel. O88943. CHO-K1 KCNQ2, FluxOR thallium flux, 20 min; stronger effect = lower value. B-score at 10 µM. 310,000 tested, 1.1% active. AID 2156;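 active means fluorescence ratio B-score at most minus 3 library SDs, with starting brightness B-score within 2 library SDs, cut at about -5.5 in these data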
# Kir21 conf inh – confirmation of mouse Kir2.1 potassium channel inhibitors; shares compounds with KCNQ2 enhance; Kir2.1-expressing cells, FluxOR thallium flux fluorescence; stronger effect = lower value; Tl flux remaining, % of negative control (stronger effect = lower value), % at 10 µM; 2,300 tested, 41% active; AID 2032;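 active means Primary-screen hit whose thallium flux fell at least 3 control SD below untreated wells in both duplicates, with normal baseline fluorescence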;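 further: 0% = blank wells without stimulus and 100% = stimulated no-compound controls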
# HEK293 Tl flux – parental HEK293 activity in Kir2.1 inhibitor counter-screen; AID 2105; shares compounds with KCNQ2 enhance; parental HEK293 cells, FluxOR thallium flux fluorescence; 0% = unstimulated blank wells; FluxOR signal as % of negative control (100 = no effect), % at 10 µM; 2,300 tested, 19% active;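 active means dye signal at least 3 control SD above or below untreated wells in both duplicates, raw fluorescence within 3, either direction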;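 further: percent is based on the flux ratio of peak minus minimum fluorescence over baseline F0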
# CHO-K1 ctr – alters thallium flux in parental CHO-K1 cells, KCNQ2 counter-screen; shares compounds with KCNQ2 enhance; FluxOR thallium flux fluorescence; zero = vehicle mean+3SD, 100% = vehicle-minus-blank window; activity increase over 3SD of controls, % at 10 µM; 1,200 tested, 43% active;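 active means signal rise of at least 3 SD above the untreated control mean, in both duplicate wells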;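 further: counter screen of KCNQ2 potentiator hits so any rise reflects channel-independent effects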
# KCNQ1 pot spec – tests whether KCNQ2 potentiators also act on human KCNQ1; CHO KCNQ1 stable, FluxOR thallium flux fluorescence; beyond 3SD, as % of vehicle-control signal; shares compounds with KCNQ2 enhance; activation over 3SD threshold, % at 10 µM; 1,200 tested, 28% active;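 active means fluorescence ratio rise of at least 3 SD of vehicle wells above their mean, in both replicate wells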;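 further: 0% = vehicle mean plus 3 SD and 100% = vehicle minus unstimulated blank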
# KCNQ2 pot confirm – confirmation of rat KCNQ2 potassium channel potentiators | potentiation, less the hit threshold, % at 10 µM | CHO-KCNQ2 cells, FluxOR thallium flux fluorescence | 1,200 tested, 68% active | shares compounds with KCNQ2 enhance;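 active means fluorescence ratio rising 3 SD or more over the vehicle control mean in both replicates, plus primary screen hit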;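 further: peak minus minimum thallium fluorescence divided by baseline after K/Tl stimulus; 0% = vehicle mean plus 3 SD and 100% = vehicle minus unstimulated blank difference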
# Kir2-1 sel – selectivity of KCNQ2 potentiators: effect on mouse Kir2.1. shares compounds with KCNQ2 enhance. AID 2345. HEK293 Kir2.1, FluxOR thallium flux fluorescence. 1,200 tested, 2% active. activity over 3SD threshold, % at 10 µM;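 active means fluorescence ratio rise of at least 3 SD above the vehicle-control mean, seen in both replicates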;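 further: 0% = vehicle mean plus 3 SD and 100% = vehicle minus no-stimulus blank window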
# KCNQ2 W236L pot – rat KCNQ2 W236L mutant potentiation by KCNQ2 potentiators. shares compounds with KCNQ2 enhance. CHO KCNQ2-W236L, automated patch clamp current. current increase over 3SD of negative controls (%), stronger effect = higher value, % at 25 µM. 940 tested, 10% active. AID 2558;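 active means current increase at least 3 SD of the untreated controls above them in both duplicate recordings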
# Numbers without * were called inactive; i = inactive; x = no result shown. The list is not random: actives were taken first. Their share in the collection is about 1.6%.
SMILES,KCNQ2 enhance,KCNQ2 inh,Kir21 conf inh,HEK293 Tl flux,others
COc1cc(CNCCCN2CCOCC2)cc(Br)c1OCc1ccc(Cl)cc1,x,i,33.0%*,i,
COc1cccc(N2CCN(C(=O)CCCCCNc3nc(=S)[nH]c4ccccc34)CC2)c1,0.41,i,x,x,
Cc1cccc(-c2nc(S(=O)(=O)c3ccc(F)cc3)c(NCCCN3CCOCC3)o2)c1,1.14,i,x,x,
Nc1cccc(Oc2ccc3c(c2)C(=O)N(CC2CCCO2)C3=O)c1 (configuration not stated),x,i,x,x,
Cc1ccc(C(=O)NCC(c2ccco2)N2CCOCC2)cc1 (configuration not stated),1.56,i,x,x,
COc1cccc(NC(=O)C2CCCCC2)c1,4.46,i,x,x,
COCC(CN1CCN(C2=NS(=O)(=O)c3ccccc32)CC1)OC(=O)c1ccc(OC)cc1 (configuration not stated),x,i,x,x,
CCOc1ccc(N(CC(=O)NN=C2CCN(C)CC2)S(=O)(=O)c2ccc(Br)cc2)cc1,0.82,i,x,x,
Cc1ccc(CS/C(Nc2ccccc2C)=C(\C#N)C(=O)NCc2ccco2)c(C)c1,x,i,x,x,
O=C(Nc1cccc(Cl)c1N1CCCC1)c1ccc([N+](=O)[O-])o1,0.07,i,x,x,
COc1ccccc1NC(=O)Cn1cnc2sc(C)c(S(=O)(=O)N3CCCCC3)c2c1=O,x,i,x,x,
CC1=NNC(=O)C1CC(=O)N/N=C/C=C/c1ccccc1 (configuration not stated),8.79*,i,i,i,CHO-K1 ctr=-9.5;KCNQ1 pot spec=-20.7;KCNQ2 pot confirm=-14.5;Kir2-1 sel=-36.9
O=C(c1ccc(Cl)cc1)N1CCOc2ccccc21,x,i,x,x,
Cc1cc(C)c(NC(=O)CC(C)(C)C)c(Cl)c1,24.6*,i,i,i,CHO-K1 ctr=-8.2;KCNQ1 pot spec=-27.9;KCNQ2 pot confirm=73.0*;Kir2-1 sel=-29.1;KCNQ2 W236L pot=i
COc1cc(/C=C/c2ccc3cccc(O)c3n2)c(Br)cc1O,6.37*,i,i,71.0%*,CHO-K1 ctr=5.7*;KCNQ1 pot spec=-12.1;KCNQ2 pot confirm=-19.3;Kir2-1 sel=-39.9
CS(=O)(=O)Nc1cccc(C2=NN(C(=O)c3cccc([N+](=O)[O-])c3)C(c3cccs3)C2)c1 (configuration not stated),x,i,x,x,
CCOC(=O)C(C)CC(C)C(=O)N1CCOCCOCCN(C(=O)C(C)CC(C)C(=O)OCC)CCOCC1 (configuration not stated),0.55,i,x,x,
CCOC(=O)C(=Cc1cc(=O)c(OC)co1)C(=O)OCC,2.88,i,i,i,
FC(F)(F)c1cccc(Cc2noc(CN3CCC(c4ccncc4)CC3)n2)c1,x,i,x,x,
COc1ccc(CNC(=O)c2csc(Cc3ccc(Cl)cc3)n2)cc1,x,i,x,x,
O=C(N/N=C/c1ccc(COc2ccc(Br)cc2)o1)c1ccc2c(c1)OCO2,5.71*,i,i,i,CHO-K1 ctr=-4.6;KCNQ1 pot spec=-27.8;KCNQ2 pot confirm=-11.4;Kir2-1 sel=-29.4
COc1ccc(C(=O)n2cnc3ccccc32)cc1[N+](=O)[O-],0.04,i,x,x,
CN1CCN(S(=O)(=O)c2cccs2)CC1,0.11,i,x,x,
Cc1cc(C)c(NC(=O)C(C)c2cccc(C(=O)c3ccccc3)c2)c(C)c1 (configuration not stated),22.8*,i,i,i,CHO-K1 ctr=54.5*;KCNQ1 pot spec=-9.4;KCNQ2 pot confirm=53.5*;Kir2-1 sel=-30.9;KCNQ2 W236L pot=i
Cn1c(SCc2ccccc2Cl)nc2ccccc21,x,i,x,x,
SMILES,KCNQ2 enhance,KCNQ2 inh,Kir21 conf inh,HEK293 Tl flux,others
CCCCC(=O)Nc1c(C)cc(C)cc1Cl,12.1*,i,i,i,CHO-K1 ctr=-24.9;KCNQ1 pot spec=-13.6;KCNQ2 pot confirm=53.2*;Kir2-1 sel=-33.9;KCNQ2 W236L pot=i
Cc1ccn2cc(-c3ccc(NC(=O)c4ccco4)cc3)nc2c1,1.11,i,x,x,
CC(C)(C)c1ccc(OCCNCc2ccccc2)cc1,x,i,x,x,
O=C(CSc1ccccc1)NCc1ccccc1,x,i,x,x,
Cc1cc(C)n(CC(=O)N/N=C/c2cc(Br)cc([N+](=O)[O-])c2O)n1,6.94*,i,i,65.0%*,CHO-K1 ctr=-2.0;KCNQ1 pot spec=-13.1;KCNQ2 pot confirm=39.6*;Kir2-1 sel=-26.4;KCNQ2 W236L pot=i
Cc1cc(NS(=O)(=O)c2ccc(NC(=O)CCCOc3ccccc3C)cc2)no1,0.12,i,x,x,
COc1ccc(CNCc2cn(-c3cccc(F)c3)nc2-c2ccc(C)o2)cc1,x,i,x,x,
O=C(CCN1C(=O)C2C3CCC(C3)C2C1=O)Nc1ccc(F)cc1 (configuration not stated),0.01,i,x,x,
CCOc1ccc(C(C)NC(=O)c2cccs2)cc1OCC (configuration not stated),0.05,i,x,x,
Cc1ccc(S(=O)(=O)Nc2cc(C(F)(F)F)ccc2N2CCOCC2)c(C)c1,0.13,i,x,x,
N#CC(C(=O)c1ccccc1)=C1SCCS1,0.92,i,x,x,
Cc1ccc(NC(=O)c2ccccc2OCC(=O)c2ccccc2)cc1,x,i,x,x,
CCSC(=S)c1c(C)[nH]n(-c2ccccc2)c1=O,7.04*,i,i,221.5%*,CHO-K1 ctr=-21.3;KCNQ1 pot spec=-9.4;KCNQ2 pot confirm=-3.7;Kir2-1 sel=-28.5;KCNQ2 W236L pot=i
CCN(CC)c1c([N+](=O)[O-])c(=O)n(CC)c2ccccc12,1.37,i,x,x,
O=[N+]([O-])c1cc(Cl)cc(/C=N/NC(=S)Nc2ccc(S(=O)(=O)N3CCOCC3)cc2)c1O,17.6*,i,i,i,CHO-K1 ctr=3.6*;KCNQ1 pot spec=-5.7;KCNQ2 pot confirm=39.0*;Kir2-1 sel=-29.6;KCNQ2 W236L pot=3.7%*
COCCCNC(=O)C1=CCN(S(=O)(=O)c2ccc(OC)cc2)CC1,x,i,x,x,
CCn1c(=O)n(CC)c2cc(N3CCCC3)c(NC(=O)c3cccc(C)c3)cc21,x,i,x,x,
CN(C)c1nc(NCc2ccccc2)nc(SCC(=O)Nc2ccccc2)n1,0.48,i,x,x,
CN1CCN(C(=O)CCN2C(=O)/C(=C/c3ccc(F)cc3)SC2=S)CC1,1.16,i,x,x,
Cc1cc(SCC(=O)N(C)C2CCS(=O)(=O)C2)nc2c(C)cccc12 (configuration not stated),0.96,i,x,x,
Cc1cc(C)c(C(=O)C2OC(=O)C(C)(C)C(=O)C2(C)C)c(C)c1 (configuration not stated),10*,i,i,i,CHO-K1 ctr=6.5*;KCNQ1 pot spec=-15.5;KCNQ2 pot confirm=2.7*;Kir2-1 sel=-39.8;KCNQ2 W236L pot=i
CCOC(=O)CSc1nnc(-c2ccco2)n1-c1ccccc1,x,i,x,x,
Cc1c(C)n(Cc2ccccc2)c2ccc(C(=O)OCCN(C)C)cc12,x,i,26.0%*,i,
COc1cc(CNCCc2ccccc2)cc(Br)c1OCC(=O)Nc1ccccc1C,-7.11,-7.11*,55.0%*,i,
O=C(N/N=C/c1ccc([N+](=O)[O-])o1)c1sc2ccccc2c1Cl,5.52*,i,i,i,CHO-K1 ctr=7.0*;KCNQ1 pot spec=-23.7;KCNQ2 pot confirm=-15.3;Kir2-1 sel=-34.8

# Bioassay records from PubChem BioAssay.
